PubChem BioAssay (NCATS)
Records with an inconclusive call do not appear. Entries that show only a call come without a potency. The source made the active and inactive calls. Calls come from the whole dose curve; as a rule, active = well fitted inhibition curve with a large enough effect; inconclusive = small, poorly fitted or top-dose-only effect; inactive = flat fitted curve, though single readings scatter.

What was measured:
Test in all cases: qHTS profiling for inhibitors of Plasmodium falciparum proliferation (AID 504749); note: nearly all actives have a fitted effect of over 60% in size
Details in all cases: P. falciparum in erythrocytes, SYBR Green DNA, 72 h; series mostly up to 28.7 µM
CP286 = system: CP286
How it was run: (§1)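 Parasite proliferation within erythrocytes, 72 h exposure. Endpoint: SYBR Green I fluorescence after overnight lysis at room temperature. Controls: 0.29 uM artemisinin, DMSO.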

CP315 = system: CP315
How it was run: as §1

CP335 = system: CP335
How it was run: as §1

DFO2036 = system: DFO2036
How it was run: as §1

Dd2 = system: Dd2
How it was run: as §1

ECU = system: ECU
How it was run: as §1

HB3 = system: HB3
How it was run: as §1

ICS = system: ICS
How it was run: as §1

JCK = system: JCK
How it was run: as §1

CP269 = system: CP269
How it was run: as §1

CP291 = system: CP291
How it was run: as §1

CP297 = system: CP297
How it was run: as §1

CP305 = system: CP305
How it was run: as §1

CP325 = system: CP325
How it was run: as §1

CP329 = system: CP329
How it was run: as §1

DIV17 = system: DIV17
How it was run: as §1

DIV30 = system: DIV30
How it was run: as §1

FAB9 = system: FAB9
How it was run: as §1

GB4 = system: GB4
How it was run: as §1

DIV14 = system: DIV14
How it was run: as §1
Potency is the fitted concentration of half-maximal effect.

Compound | Potency (CP286) | Potency (CP315) | Potency (CP335) | Potency (DFO2036) | Potency (Dd2) | Potency (ECU) | Potency (HB3) | Potency (ICS) | Potency (JCK) | Potency (CP269) | Potency (CP291) | Potency (CP297) | Potency (CP305) | Potency (CP325) | Potency (CP329) | Potency (DIV17) | Potency (DIV30) | Potency (FAB9) | Potency (GB4) | Potency (DIV14)
CCCCCCCCCCCC(CC1OC(=O)C1CCCCCC)OC(=O)C(CC(C)C)NC=O (configuration not stated) | 1 µM (active) | inactive | 0.675 µM (active) | 0.501 µM (active) | 0.794 µM (active) | 0.398 µM (active) | 1.26 µM (active) | 1.12 µM (active) | 1 µM (active) |  |  |  |  |  |  |  |  |  |  | 
CCC(C(=O)O)C1CCC(C)C(C(C)C(O)C(C)C(=O)C(CC)C2OC3(C=CC(O)[C@@]4(CC[C@](C)(C5CC[C@@](O)(CC)C(C)O5)O4)O3)C(C)CC2C)O1 (some centres not stated) | 0.794 µM (active) | 0.478 µM (active) | 0.379 µM (active) | 0.794 µM (active) | 0.891 µM (active) | 1.58 µM (active) | 0.891 µM (active) | 1 µM (active) | 4.47 µM (active) | 0.675 µM (active) | 0.675 µM (active) | 0.757 µM (active) | 0.675 µM (active) | 0.849 µM (active) | 0.601 µM (active) | 0.601 µM (active) | 0.478 µM (active) | 2.24 µM (active) | 0.536 µM (active) | 
OCC(O)C(O)C(O)CO (configuration not stated) | inactive | inactive | inactive | inactive | inactive | inactive | inactive | inactive | inactive | inactive | inactive | inactive | inactive | inactive | inactive | inactive | inactive | inactive | inactive | inactive
Nc1nc2c(c(=O)[nH]1)N(C=O)[C@H](CNc1ccc(C(=O)N[C@@H](CCC(=O)O)C(=O)O)cc1)CN2 | inactive | inactive | inactive | inactive | inactive | inactive | inactive | inactive | inactive | inactive |  | inactive | inactive | inactive | inactive | inactive | inactive | inactive | inactive | inactive
COc1ccc([C@@H]2CNC(=O)C2)cc1OC1CCCC1 | inactive | inactive | inactive | inactive | inactive | inactive | inactive | inactive | inactive | inactive | inactive | inactive | inactive | inactive | inactive | inactive | inactive | inactive | inactive | inactive
COc1cccc2c1C(=O)c1c(O)c3c(c(O)c1C2=O)C[C@@](O)(C(=O)CO)C[C@@H]3O[C@H]1C[C@H](N)[C@H](OC2CCCCO2)[C@H](C)O1 (some centres not stated) | 2 µM (active) | 16.9 µM (active) | 3.01 µM (active) | 3.55 µM (active) | 2 µM (active) | 2 µM (active) | 5.01 µM (active) | 0.708 µM (active) | 12.6 µM (active) | 5.36 µM (active) | 6.75 µM (active) | 6.75 µM (active) | 6.01 µM (active) | 7.57 µM (active) | 6.75 µM (active) | 2.39 µM (active) | 6.75 µM (active) | 12.6 µM (active) | 4.78 µM (active) | 3.79 µM (active)
COc1ccc2c(c1OC)C(=O)OC2[C@H]1c2c(cc3c(c2OC)OCO3)CCN1C (some centres not stated) | inactive | inactive | inactive | inactive | inactive | inactive | inactive | inactive | inactive | inactive | inactive | inactive | inactive | inactive | inactive | inactive | inactive | inactive | inactive | inactive
